# Measured values published in PubChem BioAssay (Tox21).
# Unmarked numbers belong to inactive results. Records with an inconclusive call do not appear. A call without a number means that no potency is given here. Active and inactive are the calls of the source. Unless noted, the call rests on the fitted dose curve; in most records, active means well fitted curve in the direction sought with a large enough effect in the repeat runs; inconclusive means weak or mixed curves; inactive means no such curve, though single readings can be large; an effect the other way counts as inactive or inconclusive.
# How the values were obtained:
# [1] = qHTS RealTime-Glo MT Cell Viability Assay in HEK293 cells - 24 hour (AID 1224886); further: nearly all actives have a fitted effect of over 50% in size; further: potency means the concentration at half of the fitted maximal effect; on activity change, negative = cytotoxicity: top concentration of the series differs between compounds
# Procedure, shortened: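 Assay medium contained NanoLuc luciferase plus cell-permeant prosubstrate, added with HEK293 cells at 600 cells/well. After 5 h at 37 C/5% CO2 compounds were added; plates stayed at 37 C for 40 h with serial luminescence reads.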
# [2] = qHTS RealTime-Glo MT Cell Viability Assay in HEK293 cells - 8 hour (AID 1224887); further: nearly all actives have a fitted effect of over 50% in size; further: potency means the concentration at half of the fitted maximal effect; on activity change, negative = cytotoxicity: top concentration of the series differs between compounds
# Procedure, shortened: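 Viable HEK293 cells reduce a cell-permeant prosubstrate; the product diffuses out and is consumed by NanoLuc in the medium to give light. Compounds went in after a 5 h incubation and plates were read over the treatment course.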
# [3] = A CellTox Green Cytotoxicity Assay to monitor cytotoxicity in HEK293 cells - 16 hour (AID 1224888); further: nearly all actives have a fitted effect of over 35% in size
# Procedure, shortened: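 Fluorescence intensity, read at 0, 8, 16, 24, 32 and 40 h of compound treatment, reflected dye binding to DNA of dead HEK293 cells; compounds (23 nL, DMSO) were added 5 h after plating cells with reagent.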
# [4] = qHTS RealTime-Glo MT Cell Viability Assay in HepG2 cells - 0 hour (AID 1224889); further: nearly all actives have a fitted effect of over 50% in size
# Procedure, shortened: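 qHTS, HepG2, 600 cells/well, RealTime-Glo (NanoLuc + prosubstrate) added with cells; 5 h preincubation; DMSO compound addition; 37 C; luminescence at 0/8/16/24/32/40 h.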
# [5] = A CellTox Green Cytotoxicity Assay to monitor cytotoxicity in HepG2 cells - 8 hour (AID 1224890); further: nearly all actives have a fitted effect of over 45% in size
# Procedure, shortened: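 Using 1536-well format, dye-containing HepG2 suspension was seeded, allowed 5 h at 37 C/5% CO2, dosed by pintool with compounds, positive and negative controls, and imaged for fluorescence across 40 h.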
# [6] = qHTS assay to identify small molecule antagonists of the estrogen receptor alpha (ER-alpha) signaling pathway using the BG1 cell line in the presence of 0.1 nM 17-beta-estradiol - cell viability counter screen (AID 1259241); further: nearly all actives have a fitted effect of over 40% in size
# Procedure, shortened: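 Estradiol-stimulated (0.1 nM) VM7Luc4E2 cells exposed to compounds 22 hr; viability measured by fluorescence of cleaved CellTiter-Fluor substrate after 30 min.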
# [7] = qHTS assay to identify small molecule antagonists of the androgen receptor (AR) signaling pathway using the MDA cell line in the presence of 0.5 nM R1881 - cell viability counter screen (AID 1259242); further: nearly all actives have a fitted effect of over 45% in size
# Procedure, shortened: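 Viability of MDA-kb2 cells was multiplexed with the luciferase AR readout; after 16 hr with compounds and R1881 at 0.5 nM final, CellTiter-Fluor fluorescence was recorded.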
# [8] = biological target: Androgen receptor (Homo sapiens) (UniProt P10275); assay: qHTS assay to identify small molecule antagonists of the androgen receptor (AR) signaling pathway using the MDA cell line in the presence of 0.5 nM R1881 (AID 1259243); further: nearly all actives have a fitted effect of over 50% in size
# Procedure, shortened: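 Reporter cells cultured without CO2 receive test chemicals, then 0.5 nM R1881 final; after 16 hr at 37C, ONE-Glo is added and light output recorded.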
# [9] = biological target: Estrogen receptor (Homo sapiens) (UniProt P03372); assay: qHTS assay to identify small molecule antagonists of the estrogen receptor alpha (ER-alpha) signaling pathway using the BG1 cell line in the presence of 0.1 nM 17-beta-estradiol (AID 1259244); further: nearly all actives have a fitted effect of over 50% in size; further: potency means the concentration at half of the fitted maximal effect
# Procedure, shortened: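 Estradiol at 0.1 nM (final) stimulates the endogenous ER-alpha of VM7Luc4E2 cells carrying an ERE-driven luciferase; compounds are co-incubated 22 h at 37C and luciferase output quantified by luminescence.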
# [10] = qHTS assay to identify small molecule HDAC inhibitors (AID 1259364);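 further: wild-type HCT-116 cells with endogenous class I/II HDAC activity; top concentration of the series differs between compounds; nearly all actives have a fitted effect of over 45% in size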
# Procedure, shortened: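 Read-out: luminescence of HDAC-Glo I/II reagent, 30 min RT, reflecting class I/II deacetylase activity in whole HCT-116 cells pre-exposed 2 h to DMSO-dissolved compounds.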
# [11] = qHTS assay to identify small molecule HDAC inhibitors - cell viability counter screen (AID 1259365)
# Procedure, shortened: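 After overnight seeding at 1,500 cells per well, wild-type HCT-116 cultures took up compounds in DMSO for 2hr at 37 C. Viable cell content came from luminescence with CellTiter-Glo.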
# [12] = qHTS assay to identify small molecule agonists of the sonic hedgehog signaling (Shh) pathway - cell viability counter screen (AID 1259366); further: nearly all actives have a fitted effect of over 50% in size
# Procedure, shortened: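 Same-well cytotoxicity read. Gli1-Luc reporter 3T3 cells; compounds 24hr, 37C/5% CO2; CellTiter-Fluor fluorescence.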
# [13] = qHTS assay to identify small molecule antagonists of the sonic hedgehog signaling (Shh) pathway - cell viability counter screen (AID 1259367); further: nearly all actives have a fitted effect of over 55% in size
# Procedure, shortened: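 Using CellTiter-Fluor, viability of Gli1-Luc reporter 3T3 cells is read by fluorescence in the wells used for the Shh luciferase assay. Treatment lasts 23 hr with conditioned medium, then reagent 1 hr at 37C.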
# [14] = qHTS assay to identify small molecule agonists of the sonic hedgehog signaling (Shh) pathway (AID 1259368; calls by dose curve;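 further: NIH/3T3-derived 3T3Gli1-Luc cells carrying a stable Gli1-driven firefly luciferase reporter; series mostly up to about 92 µM; nearly all actives have a fitted effect of over 15% in size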)
# Procedure, shortened: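 A Gli1 transcriptional response element controlled firefly luciferase in 3T3Gli1-Luc cells. Compounds and a positive control were added 4 hr after plating, and cells were incubated a further 24 hr at 37 C before luminescence detection.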
# [15] = qHTS assay to identify small molecule agonists of the androgen receptor (AR) signaling pathway in the presence of an antagonist - cell viability counter screen (AID 1259379);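 further: MDA-kb2 human breast cancer cells carrying an MMTV luciferase reporter; series mostly up to about 92 µM; nearly all actives have a fitted effect of over 25% in size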
# Procedure, shortened: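 Seed MDA-kb2 at 3,000 cells/well; incubate 5 hr, 37C, 0% CO2. Add nilutamide to 3.0uM final, then pin compounds at 15 concentrations. Incubate 16 hr. Add CellTiter-Fluor at 15 hr, read fluorescence after 1 hr.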
# [16] = qHTS assay to identify small molecule agonists of the estrogen receptor beta (ER-beta) signaling pathway - cell viability counter screen (AID 1259380); further: nearly all actives have a fitted effect of over 30% in size
# Procedure, shortened: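 CellTiter-Glo read, 30 min RT, same wells as bla assay; cells ER-beta-UAS-bla HEK293T; 16 hr compound, 37C; medium 2% charcoal-stripped FBS.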
# [17] = qHTS assay to identify small molecule phospholipidosis (PLD) inducers (AID 1259344; active means well fitted curve in the direction sought with a large enough effect; an effect the other way counts as inactive or inconclusive)
# Procedure, shortened: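 Fluorescent phospholipid staining (LipidTOX Red) measured by automated microscopy in fixed HepG2 cells after 24 h treatment; nuclei counterstained with Hoechst 33342; amiodarone as reference inducer.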
# [18] = qHTS assay to identify small molecule antagonists of the sonic hedgehog signaling (Shh) pathway (AID 1259369; calls by dose curve; further: nearly all actives have a fitted effect of over 45% in size)
# Procedure, shortened: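 For antagonist detection, the reporter line received test compounds together with conditioned medium, incubated 24hr at 37 C, 5% CO2, then luminescence was recorded following 30min room-temperature luciferase reagent incubation.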
# [19] = biological target: Estrogen receptor beta (Homo sapiens) (UniProt Q92731); assay: qHTS assay to identify small molecule agonists of the estrogen receptor beta (ER-beta) signaling pathway (AID 1259377; active means well fitted activation curve with a large enough effect in the signal ratio in the repeat runs, not every such curve was filed as active; the % refers to the signal ratio)
# Procedure, shortened: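 Read-out: beta-lactamase FRET fluorescence. Cell line: ER-beta-UAS-bla HEK293T in 2% charcoal-stripped FBS. Exposure: 16 hr at 37C. Substrate step: 2 h at room temperature.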
# [20] = biological target: Estrogen receptor beta (Homo sapiens) (UniProt Q92731); assay: qHTS assay to identify small molecule antagonists of the estrogen receptor beta (ER-beta) signaling pathway (AID 1259378; active means well fitted inhibition curve with a large enough effect in the signal ratio in the repeat runs, not every such curve was filed as active; the % refers to the signal ratio)
# Procedure, shortened: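 Antagonist mode: compounds added to beta-lactamase reporter HEK293T ER-beta-UAS cells stimulated with E2 (1nM final), 16 hr at 37C. LiveBLAzer B/G FRET substrate, 2 hours room temperature, fluorescence read-out.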
# Chain of Androgen receptor (Homo sapiens) (P10275 whole entry, looked up): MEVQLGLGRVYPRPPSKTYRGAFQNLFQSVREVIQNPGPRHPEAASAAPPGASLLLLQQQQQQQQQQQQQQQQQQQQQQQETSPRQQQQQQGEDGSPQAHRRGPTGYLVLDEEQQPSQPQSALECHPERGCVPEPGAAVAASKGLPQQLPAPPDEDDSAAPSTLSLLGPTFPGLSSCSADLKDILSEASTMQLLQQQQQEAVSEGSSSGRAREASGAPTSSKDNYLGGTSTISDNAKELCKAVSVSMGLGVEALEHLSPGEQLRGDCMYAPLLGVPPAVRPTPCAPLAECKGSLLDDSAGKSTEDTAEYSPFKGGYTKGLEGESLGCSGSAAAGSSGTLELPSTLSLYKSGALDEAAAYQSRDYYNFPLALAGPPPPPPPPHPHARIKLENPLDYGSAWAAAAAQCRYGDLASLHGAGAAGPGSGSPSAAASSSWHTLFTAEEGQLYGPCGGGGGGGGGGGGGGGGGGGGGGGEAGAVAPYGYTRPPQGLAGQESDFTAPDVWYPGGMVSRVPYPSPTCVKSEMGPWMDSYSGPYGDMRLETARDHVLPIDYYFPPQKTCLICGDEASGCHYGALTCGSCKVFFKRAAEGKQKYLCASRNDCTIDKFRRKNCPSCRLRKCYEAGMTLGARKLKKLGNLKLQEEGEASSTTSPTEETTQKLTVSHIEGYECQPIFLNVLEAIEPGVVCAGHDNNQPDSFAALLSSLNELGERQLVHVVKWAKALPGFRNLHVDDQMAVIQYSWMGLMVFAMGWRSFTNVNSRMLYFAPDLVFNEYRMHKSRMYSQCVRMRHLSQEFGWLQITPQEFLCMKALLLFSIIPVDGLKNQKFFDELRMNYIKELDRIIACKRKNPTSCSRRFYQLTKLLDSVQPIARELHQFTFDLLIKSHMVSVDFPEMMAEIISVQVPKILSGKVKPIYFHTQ
# Chain of Estrogen receptor (Homo sapiens) (P03372 whole entry, looked up): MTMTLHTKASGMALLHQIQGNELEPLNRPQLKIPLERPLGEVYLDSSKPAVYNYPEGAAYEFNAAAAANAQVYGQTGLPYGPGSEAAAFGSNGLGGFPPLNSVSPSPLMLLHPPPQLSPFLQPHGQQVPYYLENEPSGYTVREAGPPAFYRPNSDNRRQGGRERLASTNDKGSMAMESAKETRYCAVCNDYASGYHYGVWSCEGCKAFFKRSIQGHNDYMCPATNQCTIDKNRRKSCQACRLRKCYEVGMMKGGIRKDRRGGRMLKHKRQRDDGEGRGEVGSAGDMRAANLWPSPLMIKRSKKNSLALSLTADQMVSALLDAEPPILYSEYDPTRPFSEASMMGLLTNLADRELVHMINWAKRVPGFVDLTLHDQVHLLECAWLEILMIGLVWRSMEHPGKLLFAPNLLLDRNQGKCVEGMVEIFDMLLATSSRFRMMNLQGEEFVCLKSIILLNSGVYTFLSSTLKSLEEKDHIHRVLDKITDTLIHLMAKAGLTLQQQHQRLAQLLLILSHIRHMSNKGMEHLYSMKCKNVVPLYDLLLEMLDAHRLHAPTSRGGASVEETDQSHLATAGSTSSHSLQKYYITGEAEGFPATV
# Chain of Estrogen receptor beta (Homo sapiens) (Q92731 whole entry, looked up): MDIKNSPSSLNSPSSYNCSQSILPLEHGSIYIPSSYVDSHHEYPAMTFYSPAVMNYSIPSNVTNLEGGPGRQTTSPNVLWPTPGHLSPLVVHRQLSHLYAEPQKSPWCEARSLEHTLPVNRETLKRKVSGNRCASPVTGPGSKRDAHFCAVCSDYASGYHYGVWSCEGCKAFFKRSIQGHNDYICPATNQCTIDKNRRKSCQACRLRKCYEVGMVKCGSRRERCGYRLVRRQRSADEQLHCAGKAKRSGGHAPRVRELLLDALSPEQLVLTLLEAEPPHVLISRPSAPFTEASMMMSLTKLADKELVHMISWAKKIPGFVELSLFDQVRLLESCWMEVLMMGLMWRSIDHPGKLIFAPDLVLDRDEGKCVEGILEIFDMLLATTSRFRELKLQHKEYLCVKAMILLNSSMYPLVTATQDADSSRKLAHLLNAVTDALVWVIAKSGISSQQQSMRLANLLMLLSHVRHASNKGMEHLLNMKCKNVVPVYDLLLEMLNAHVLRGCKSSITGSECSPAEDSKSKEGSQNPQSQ
smiles,measurement,setting,value
Cc1nc2n(c(=O)c1CCN1CCC(C(=O)c3ccc(F)cc3)CC1)CCS2,Potency,[1],5.35 µM (active)
same,Potency,[2],6.74 µM (active)
same,Potency,[3],inactive
same,Potency,[4],inactive
same,Potency,[5],inactive
same,Potency,[6],inactive
same,Potency,[7],inactive
same,outcome,[8],inactive
same,Potency,[9],23.7 µM (active)
same,Potency,[10],inactive
same,outcome,[11],inactive
same,Potency,[12],inactive
same,Potency,[13],inactive
same,outcome,[14],inactive
same,Potency,[15],inactive
same,outcome,[16],inactive
NC(=O)C1(N2CCCCC2)CCN(CCCC(=O)c2ccc(F)cc2)CC1,Potency,[1],inactive
same,Potency,[2],inactive
same,Potency,[3],inactive
same,Potency,[4],inactive
same,Potency,[5],inactive
same,Potency,[6],inactive
same,Potency,[7],inactive
same,Potency,[9],inactive
same,outcome,[17],inactive
same,Potency,[10],inactive
same,Potency,[13],inactive
same,outcome,[14],inactive
same,Potency,[18],inactive
same,Potency,[15],inactive
same,outcome,[16],inactive
O=c1[nH]c(=O)c2[nH]c(=O)[nH]c2[nH]1,"activity change, negative = cytotoxicity",[1],8.57% [at 6.97 µM]
same,"activity change, negative = cytotoxicity",[2],9.35% [at 6.97 µM]
same,activity change,[3],"-15.6% [at 6.97 µM, stronger effect = higher value]"
same,"activity change, negative = cytotoxicity",[4],-4.02% [at 6.97 µM]
same,cytotoxicity increase,[5],1.39% [at 6.97 µM]
same,"activity change, negative = cytotoxicity",[6],0.489% [at 8.39 µM]
same,"viability change, negative = cytotoxic",[7],-0.67% [at 8.39 µM]
same,"activity change, negative = inhibition",[9],-0.565% [at 8.39 µM]
same,"activity change, negative = inhibition",[10],11.3% [at 8.39 µM]
same,"activity change, negative = cytotoxicity",[11],0.314% [at 8.39 µM]
same,"viability change, negative = cytotoxic",[12],-3.05% [at 8.39 µM]
same,"viability change, negative = cytotoxic",[13],0.704% [at 8.39 µM]
same,activity change,[14],0.435% [at 8.39 µM]
same,"activity change, negative = inhibition",[18],16.8% [at 8.39 µM]
same,activation,[19],-1.14% [at 8.39 µM]
same,"activity, negative = inhibition",[20],11.9% [at 8.39 µM]
same,"activity change, negative = cytotoxicity",[15],-1.23% [at 8.39 µM]
same,"activity change, negative = cytotoxicity",[16],0.228% [at 8.39 µM]
O=S(=O)(O)SSS(=O)(=O)O,Potency,[1],inactive
same,Potency,[2],inactive
same,Potency,[3],inactive
same,Potency,[4],inactive
same,Potency,[5],inactive
same,Potency,[6],inactive
same,Potency,[7],inactive
same,outcome,[8],inactive
same,Potency,[10],inactive
same,Potency,[12],inactive
same,Potency,[13],inactive
same,outcome,[14],inactive
same,Potency,[18],inactive
same,Potency,[19],inactive
same,outcome,[20],inactive
same,Potency,[15],inactive
same,outcome,[16],inactive
CCNC(=O)/C=C/c1cccc(Br)c1,Potency,[1],inactive
same,Potency,[2],inactive
same,Potency,[3],inactive
same,Potency,[4],inactive
same,Potency,[5],inactive
same,Potency,[6],inactive
same,Potency,[7],inactive
same,outcome,[8],inactive
same,outcome,[17],inactive
same,outcome,[11],inactive
same,Potency,[12],inactive
same,Potency,[18],inactive
same,Potency,[19],inactive
same,outcome,[20],inactive
same,Potency,[15],inactive
same,outcome,[16],inactive
O=C1OC(=O)c2cc(Oc3ccc4c(c3)C(=O)OC4=O)ccc21,Potency,[1],inactive
same,Potency,[2],inactive
same,Potency,[3],inactive
same,Potency,[4],inactive
same,Potency,[5],inactive
same,Potency,[6],inactive
same,Potency,[7],inactive
same,outcome,[8],inactive
same,Potency,[9],inactive
same,Potency,[10],inactive
same,outcome,[11],inactive
same,Potency,[12],inactive
same,Potency,[13],inactive
same,outcome,[14],inactive
same,Potency,[18],inactive
same,outcome,[20],inactive
same,outcome,[16],inactive
Cc1nc([N+](=O)[O-])cn1-c1ccc([N+](=O)[O-])cc1,Potency,[1],inactive
same,Potency,[2],inactive
same,Potency,[3],inactive
same,Potency,[4],inactive
same,Potency,[5],inactive
same,Potency,[6],inactive
same,Potency,[7],inactive
same,Potency,[9],inactive
same,outcome,[17],inactive
same,Potency,[10],inactive
same,outcome,[11],inactive
same,Potency,[12],inactive
same,outcome,[14],inactive
same,Potency,[18],inactive
same,Potency,[15],inactive
same,outcome,[16],inactive
O=C(CN1CCN(Cc2ccc3c(c2)OCO3)CC1)N1c2ccccc2Sc2ccccc21,Potency,[1],inactive
same,Potency,[2],inactive
same,Potency,[3],inactive
same,Potency,[4],inactive
same,Potency,[5],inactive
same,Potency,[6],inactive
same,Potency,[7],inactive
same,outcome,[8],inactive
same,Potency,[10],inactive
same,outcome,[11],inactive
same,Potency,[13],inactive
same,outcome,[14],inactive
same,Potency,[18],inactive
same,Potency,[15],inactive
CCOC(=O)CC#N,Potency,[1],inactive
same,Potency,[2],inactive
same,Potency,[3],inactive
same,Potency,[4],inactive
same,Potency,[5],inactive
same,Potency,[6],inactive
same,Potency,[7],inactive
same,Potency,[9],inactive
same,Potency,[10],inactive
same,outcome,[11],inactive
same,Potency,[12],inactive
same,Potency,[13],inactive
same,outcome,[14],inactive
same,Potency,[18],inactive
same,Potency,[19],inactive
same,outcome,[20],inactive
same,Potency,[15],inactive
same,outcome,[16],inactive
